Several values for one entry are separate records, joined by “and”; a condition that tells them apart may be missing. Identical values can stand only once. Among all 16,000 compounds or so, about 4,000 (25%) were called active. Another 26% or so got no clear call; they are omitted. Calls come from the whole dose curve; as a rule, active = well fitted curve in the direction sought with a large enough effect; inconclusive = small, poorly fitted or top-dose-only effect, or effect the other way; inactive = no such curve, though single readings can be large or run the other way. These entries were drawn from the full list. The source holds several records for some structures; these can differ, active in one and inactive in another.
Molecular target: Cytochrome P450 2C9 (Homo sapiens) (UniProt P11712)
Experiment: Cytochrome panel assay with activity outcomes
Conditions: recombinant CYP, pro-luciferin dealkylation, luminescence, p450-cyp2c9; series mostly up to 57.1 µM; activity, negative = inhibition: at the top concentration
% is set by controls: 0 for no effect and ±100 for the full control effect.

Chain of Cytochrome P450 2C9 (Homo sapiens) (P11712 whole entry, looked up): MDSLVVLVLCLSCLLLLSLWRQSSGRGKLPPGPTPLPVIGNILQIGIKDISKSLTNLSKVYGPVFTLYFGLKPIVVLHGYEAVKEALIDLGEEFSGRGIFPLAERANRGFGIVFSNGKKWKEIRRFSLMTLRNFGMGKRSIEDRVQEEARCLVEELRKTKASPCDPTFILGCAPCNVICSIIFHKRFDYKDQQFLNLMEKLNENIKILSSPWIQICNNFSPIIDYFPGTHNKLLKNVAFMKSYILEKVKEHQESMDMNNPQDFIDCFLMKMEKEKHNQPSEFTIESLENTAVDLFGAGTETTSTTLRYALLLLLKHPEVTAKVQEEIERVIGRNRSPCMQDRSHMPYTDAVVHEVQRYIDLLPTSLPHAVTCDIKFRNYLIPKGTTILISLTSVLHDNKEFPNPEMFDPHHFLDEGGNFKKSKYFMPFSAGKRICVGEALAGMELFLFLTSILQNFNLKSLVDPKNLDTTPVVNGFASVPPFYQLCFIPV

| SMILES | AC50 | activity, negative = inhibition |
| --- | --- | --- |
| CCNC(=S)NNC(=O)c1cc(CC(C)C)nc2ccccc12 | 2.82 µM (active) |  |
| C[C@@H](C(=O)Nc1ccc2ccccc2c1)[C@H]1C[C@]1(C)[C@H](NC(=O)c1cnccn1)c1ccccc1 | 5.01 µM (active) |  |
| COc1cccc(CSCC(=O)O)c1 |  | -12.1% [at 11.4 µM] (inactive) |
| COc1cc(OC)c2c(c1Cl)O[C@@]1(C2=O)[C@H](C)CC(=O)C[C@@H]1OC |  | 7.76% [at 25.6 µM] (inactive) |
| O=C1C(SCCO)=C(SCCO)C(=O)c2ccccc21 | 5.01 µM (active) |  |
| CNc1nc(-c2ccccc2C)nc2ccccc12 |  | 24.9% [at 2.29 µM] (inactive) |
| CC(C)(C)C(=O)NC(=C(Cl)Cl)P(=O)(O)O |  | -19.5% (inactive) |
| CCC(=O)Nc1ccccc1C(=O)OCC(=O)c1cccc2ccccc12 | 2.24 µM (active) |  |
| COc1ccccc1-c1cc(-n2ccnc2)ncn1 |  | -8.14% [at 2.29 µM] (inactive) |
| Cc1cc(C)nc(SCCc2cccc[n+]2C)n1 |  | -3.45% [at 11.4 µM] (inactive) |
| C=CCN=C1CC(C)(C)CC(=O)/C1=C(/O)CCC(=O)OC | inactive |  |
| CCC(C)OC(=O)C1=C(C)NC(=O)CC1c1ccccc1OC (stereo unspecified) | 7.08 µM (active) |  |
| CCCNC(=O)OC[C@@H]1O[C@H](CCO/N=C\[C@@H](C)[C@H](OCc2ccccc2)C(C)C)C=C[C@@H]1Oc1ccc(OC)cc1 |  | -22.3% [at 11.4 µM] (inactive) |
| Cc1ccc(N=Nc2c(N)n(-c3ccccc3)[nH]c2=O)cc1 | 7.94 µM (active) |  |
| CCSc1nnc2n(N)c(=O)c3ccccc3n12 |  | -10.6% (inactive) |
| COc1ccc2[nH]cc(CCNc3ncncc3-c3ccccc3OC)c2c1 | 0.251 µM (active) |  |
| Cc1noc(C)c1-c1cc(NCc2cccs2)ncn1 |  | 17.3% [at 2.29 µM] (inactive) |
| COC(=O)c1ccc(NC(=O)N2CCC(O)(c3cccnc3)CC2)cc1 |  | -19.6% (inactive) |
| CC1CCN(C(=O)c2ccc(COc3ccccc3Cl)o2)CC1 | 17.8 µM (active) |  |
| Cc1cc(/C=N\NC(=O)c2cccs2)c(C)n1-c1ccc2ncccc2c1 | 3.16 µM (active) |  |
| CC(C)c1ccc(/C=C2\C=C(c3ccc4ccccc4c3)OC2=O)cc1 |  | -10% [at 11.4 µM] (inactive) |
| Cc1ccc(C(=O)N/N=C/c2ccc([N+](=O)[O-])s2)cc1 |  | -24.8% (inactive) |
| COc1ccccc1NC(=O)[C@H](COCc1ccccc1)NC(=O)OC(C)(C)C | 7.94 µM (active) |  |

| SMILES | AC50 | activity, negative = inhibition |
| --- | --- | --- |
| CCN(CC)S(=O)(=O)c1ccc(NC(=O)COC(=O)c2ccc(Br)o2)cc1 | 8.91 µM (active) |  |
| CCc1nnc(NC(=O)CSc2ncnc3c2cnn3-c2ccc(OC)cc2)s1 |  | 1.56% (inactive) |
| CC1=C[N+](=O)c2ccccc2[N+]1=O |  | -5.42% [at 11.4 µM] (inactive) |
| CC(C)CC(=O)Nc1sc2c(c1C#N)CC(C)(C)NC2(C)C | inactive |  |
| CC1=C(C(=O)O)N2C(=O)[C@@H](NC(=O)[C@@H](N)C3=CCC=CC3)[C@@H]2SC1 |  | 11.2% (inactive) |
| CC[N+](CC)(CC)CCOc1cccc(OCC[N+](CC)(CC)CC)c1OCC[N+](CC)(CC)CC |  | 22.4% [at 25.6 µM] (inactive) |
| Cn1nc(C(F)(F)F)c(C(=O)Nc2ccc(F)cc2F)c1Sc1ccc(C(F)(F)F)cc1 | 4.47 µM (active) |  |
| CCN1C(=O)CC(N2CCN(CC(=O)NC(C)C)CC2)C1=O (stereo unspecified) |  | 28.9% (inactive) |
| CCCCCN(CCCCC)C(=O)[C@H](CCC(=O)O)NC(=O)c1ccc(Cl)c(Cl)c1 | 3.98 µM (active) and 1 µM (active) |  |
| CN(C)CCNc1oc(COc2ccc(Cl)cc2Cl)nc1C#N |  | 22.6% (inactive) |
| Cc1cc(NC(=O)CSc2nc3ccccc3c(=O)n2CCCC(=O)NCc2ccco2)n[nH]1 | 4.47 µM (active) |  |
| c1cncc(CNc2nc(-c3ccoc3)nc3ccccc23)c1 |  | 0.547% [at 2.29 µM] (inactive) |
| O=C(O)c1ccc(C(=O)O)c(C(=O)O)c1.[NH-][C@@H]1CCCC[C@@H]1[NH-].[Pt] |  | 0.225% [at 11.4 µM] (inactive) |
| C=CCSc1nnc(-c2cc3c(-c4ccccc4)nn(C)c3s2)n1C | 14.1 µM (active) |  |
| Cc1ccccc1S(=O)(=O)Oc1ccccc1C(=O)Oc1ccccc1 | 2.24 µM (active) |  |
| COc1ccc(CNc2nc3ccccc3n2Cc2ccccc2)cc1OC | 8.91 µM (active) |  |
| CCN1CCN(CC(=O)N2c3ccccc3CC2C)CC1 (stereo unspecified) |  | -5.36% (inactive) |
| Cc1cccc(NC(=O)CSc2nc(COc3ccccc3)nc3ccccc23)c1C | 0.631 µM (active) |  |
| C[C@@](Cc1ccc(O)c(O)c1)(NN)C(=O)O |  | -12.5% (inactive) |
| CS(=O)(=O)N1CCN(c2ccc([N+](=O)[O-])c(NCc3ccccc3)c2)CC1 | 12.6 µM (active) |  |
| Cc1ccc(NC(=O)Nc2ncccc2C)cc1 | 28.2 µM (active) |  |
| NNC(=O)c1nn(-c2ccc(Cl)cc2)ccc1=O |  | -4.57% (inactive) |
| CS(=O)(=O)N1CCN(c2ccccc2NC(=O)c2ccc(Br)o2)CC1 | 20 µM (active) |  |

| SMILES | AC50 | activity, negative = inhibition |
| --- | --- | --- |
| COc1ccc(S(=O)(=O)Nc2ccc(F)cc2)c(C)c1C | 8.91 µM (active) |  |
| COC(=O)CSc1nnc(C)n1-c1cccc(OC)c1 |  | -19.6% (inactive) |
| Nc1ccc(Sc2cnn(-c3ccccc3)c(=O)c2Cl)cc1 | 1 µM (active) |  |
| O=C(c1cc(C(F)(F)F)cc(C(F)(F)F)c1)N1CCC2(CC1)CN(c1ccccc1)C2 |  | -7.28% (inactive) |
| c1ccc(-c2ccc(C3=Nn4c(Cn5nnc6ccccc65)nnc4SC3)cc2)cc1 | 12.6 µM (active) |  |
| O=c1cc(-c2ccccc2)[nH]c2nc(Cl)ccc12 |  | -2.02% (inactive) |
| CCCN(C/C=C\I)[C@@H]1CCc2cccc(O)c2C1 | inactive |  |
| O=C(O)CC(c1cccc2ccccc12)n1cccc1 (stereo unspecified) | 8.91 µM (active) |  |
| CC1=C(\C=C/C(C)=C/C=C\C(C)=C\C(=O)O)C(C)(C)CCC1 | 10 µM (active) and inactive |  |
| CCOC(=O)C1CCCN(C(=O)c2cc3nc(-c4ccc5c(c4)OCO5)cc(C(F)(F)F)n3n2)C1 (stereo unspecified) | 6.31 µM (active) |  |
| CCOC(=O)C(NC(C)=O)C(=O)O (stereo unspecified) |  | -29.6% (inactive) |
| O=C(O)C[C@H](Cc1ccccc1Cl)C(=O)O |  | 2.18% [at 11.4 µM] (inactive) |
| Cn1cnc([N+](=O)[O-])c1SCC(=O)O |  | 4.52% [at 11.4 µM] (inactive) |
| CC(C)(C)C(=O)Nc1ccnc(-c2cccnc2)n1 | 3.16 µM (active) |  |
| C[N+](C)(N)CCC[N+](C)(C)N |  | 15.9% [at 11.4 µM] (inactive) |
| COCCNc1ncnc2ccc(-c3cccc(OC)c3)cc12 |  | 26.2% [at 2.29 µM] (inactive) |
| CCC(C)NC(=O)C1c2cc(OC)c(OC)cc2C(=O)N(C)C1c1cccs1 (stereo unspecified) |  | 4.6% (inactive) |
| CS(=O)(=O)N1CCC[C@@]2(CCN(C(=O)Nc3cccc(C#N)c3)C2)C1 |  | 5.75% (inactive) |
| CSc1cccc(NC(=O)OC2CCCCCCCCCCC2)c1 |  | -17.7% [at 11.4 µM] (inactive) |
| N/N=C1/c2ccccc2N[C@H]1OC(=O)Nc1cccc(Cl)c1 |  | -11.6% [at 11.4 µM] (inactive) |
| COc1ccc(/C=N/n2c(-c3cccs3)n[nH]c2=S)cc1 | 2.24 µM (active) |  |
| CC1(C)CC(=O)C(C(C#Cc2ccccc2)C2=C(O)CC(C)(C)CC2=O)=C(O)C1 | 15.8 µM (active) |  |
| COc1ccccc1OCCn1cc(C(=O)c2ccco2)c2ccccc21 | 0.562 µM (active) |  |

| SMILES | AC50 | activity, negative = inhibition |
| --- | --- | --- |
| COc1ncc2nc(-c3ccccc3)c(=O)n(C)c2n1 |  | -14.7% (inactive) |
| CCCn1c(N)[n+](CC(=O)c2ccco2)c2ccccc21 |  | -34% (inactive) |
| NC(=O)C(=O)O |  | 8.82% (inactive) |
| CO[C@H]1C[C@@H]2C[C@H](O)C[C@@H](CC(=O)O[C@@H](/C=C\CC(C)C)C[C@@H]3CC[C@H](C)[C@@H](C1)O3)O2 |  | 1.57% [at 11.4 µM] (inactive) |
| COc1ccccc1CN1CC[C@@]2(CCCN(S(C)(=O)=O)C2)C1 |  | 6.39% (inactive) |
| Cc1ccccc1-c1cc(NCCN2CCOCC2)ncn1 |  | 18.6% [at 2.29 µM] (inactive) |
| COc1cccc(CNc2ccc(F)c(Cl)c2)c1O | 2.82 µM (active) |  |
| O=C1C(=O)N(c2cccc(Cl)c2)C(c2ccccc2[N+](=O)[O-])/C1=C(\O)c1ccccc1 (stereo unspecified) | 2 µM (active) |  |
| COc1cc(-c2nnc(SC/C=C/c3ccccc3)n2N)cc(OC)c1OC |  | -22.9% (inactive) |
| COc1ccc(F)cc1S(=O)(=O)NC(Cc1ccccc1)C(N)=O (stereo unspecified) |  | -18.3% (inactive) |
| CCN(CC)CCNC(=O)c1cc(S(C)(=O)=O)ccc1OC |  | 8.64% (inactive) |
| Cc1cc2ccccc2n1CCNC(=O)C1CCCC1 |  | -42.8% (inactive) |
| COc1cc(/C=C2/C(=N)N3C=CSC3=NC2=O)ccc1OCCCOc1ccccc1C | 0.708 µM (active) |  |
| Cn1cc(-c2nc3cnc(N4CCOCC4)nc3n(CCC#N)c2=O)c2ccccc21 |  | 9.88% (inactive) |
| Cc1ccc2nc(/C(C#N)=C\c3ccc(OC(=O)c4cccs4)cc3)[nH]c2c1 | 2 µM (active) |  |
| CS(=O)(=O)Nc1cccc(-c2nccc(-n3ccnc3)n2)c1 |  | -8.16% [at 2.29 µM] (inactive) |
| CN1CCN(c2nc3cc(C(F)(F)F)ccc3n3cccc23)CC1 | inactive |  |
| COc1cc(OC)cc(C(=O)NCC(=O)OC2CCOC2=O)c1 (stereo unspecified) |  | -19.6% (inactive) |
| CSc1ccc(CNc2ccc(Cl)cc2)cc1 | 6.31 µM (active) |  |
| CN(C)CCNC(=O)C1CCCNC1=O (stereo unspecified) |  | 1.04% (inactive) |
| Cc1nc2ccccc2nc1-c1ccc(N=[N+]([O-])c2ccc(-c3nc4ccccc4nc3C)cc2)cc1 |  | -2.63% [at 11.4 µM] (inactive) |
| COC(=O)c1sccc1NC(=O)CSc1cc(Cl)ccc1Cl | 7.08 µM (active) |  |
